Wnt bcat act – Wnt/beta-catenin pathway activators, primary screen, cell-based, plate reader, single point. Wnt/beta-catenin reporter cell assay, activator. activation, % at 9.35 µM. 1.2% of 300,000 active; in the data active = activation above about 30%, passing the limit was not always enough;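 note: 0% = neutral control wells and 100% = positive control wells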
MITF act – activators of MITF-driven TRPM1 promoter reporter, primary screen, cell-based, SK-MEL-5, luciferase, single point; activation, % at 12.5 µM; 0.75% of 300,000 active; AID 588334, 2011; SK-MEL-5 TRPM1-promoter luciferase, 24 h; % of positive control, neutral wells = 0;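 active = mean activation of at least 80% with every replicate also reaching 80%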;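 note: 0% = neutral control wells and 100% = parthenolide positive control wells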
GSIS activator – GLuc luminescence reporter in INS-1E cells, primary screen for activators of glucose-dependent secretion of insulin; activation, % at 16.6 µM; 0.61% of 370,000 active; INS-1E GLuc reporter insulin secretion, 2-3 h;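 active = lowest replicate activation of at least 40%, so every replicate reaches that level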;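 note: 0% = median of neutral control wells and 100% = median of IBMX positive control wells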
HIV Env fusion – inhibitors of HIV-1 Env-driven cell-cell fusion, primary screen, HeLa-JRFL effector, CEM21 target cells, luciferase. inhibition, % at 12.3 µM. 1.1% of 360,000 active;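 active = mean replicate inhibition score of at least 50 and every replicate individually at or above 50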;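 note: 0% = plate neutral controls and 100% = maraviroc near 300 nM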
CFTR F508del cor – F508del CFTR correction, initial screen, CFBE line, single point | CFBE cells, YFP halide quenching; stimulated with forskolin plus potentiator P3; % fluorescence drop versus neutral controls | activity (quench increase), % at 7.58 µM | AID 720511, 2013 | 0.36% of 350,000 active;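 active = mean added fluorescence quench of at least 8% versus neutral control, with both replicates also reaching 8%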;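 note: cells transiently co-express mutant CFTR-F508del with the halide-sensitive YFP; corrector assay measuring rescue of mutant channel to the surface after 24 h compound exposure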
The depositor's hits bear a star; i = inactive; x = no result shown; [ ] = remark or other dose. Shown are actives, neighbours in structure and some others; about 2.7% of the full set was active somewhere.

SMILES | Wnt bcat act | MITF act | GSIS activator | HIV Env fusion | CFTR F508del cor
O=C(Nc1nc2ccccc2[nH]1)c1cccc(Cl)c1 | 32* | x | 2 | -269 | 4
Nc1nc(N)nc(-c2cc([N+](=O)[O-])ccc2O)n1 | 10 | -12 | 0 | -3 | 2
CC(C)[C@H]1COCc2cn(nn2)CC[C@H](Cc2ccccc2)C(=O)N1 | x | x | -1 | -4[16.7 µM] | x
CO/N=C\CC(=O)Nc1ccc(Cl)cc1Cl | -2 | -1 | -8 | -85 | 11*
Cc1ccc(NC(=S)NNC(=S)Nc2ccc(C)cc2)cc1 | 12 | 5 | x | -1 | -1
CCc1nc2oc3ccccc3c(=O)c2c(=O)n1-c1ccccc1 | 53* | 35 | x | -225 | x
COc1ccc(S(=O)(=O)Nc2cccc3c2O[C@@H](CN(C)Cc2ccc(Cl)c(Cl)c2)[C@H](C)CN([C@@H](C)CO)C3=O)cc1 | x | x | -25 | -38[16.7 µM] | -1
Cc1occc1C(=O)N/N=C/c1ccc(Br)s1 | 11 | 49 | 1 | -29 | -1
C[C@@H]1CN([C@@H](C)CO)C(=O)c2cc(NS(=O)(=O)c3ccc(Cl)cc3)ccc2O[C@@H]1CN(C)Cc1ccc(C(F)(F)F)cc1 | x | x | -7 | 2[16.7 µM] | 9.8*
COc1cc2ccc(C(C)=NNC(N)=S)cc2cc1OC | -1 | x | 67* | -103 | 2
CC(=O)c1sc(N/N=C/c2cccc([N+](=O)[O-])c2)nc1C | 15 | 105* | -5 | -73 | 0
CC(=O)O[C@H]1C(=O)[C@]2(C)[C@H]([C@H](OC(=O)c3ccccc3)[C@]3(O)C[C@H](OC(=O)[C@H](O)[C@@H](NC(=O)c4ccccc4)c4ccccc4)C(C)=C1C3(C)C)[C@]1(OC(C)=O)CO[C@@H]1C[C@@H]2O | -9 | -29 | -14 | -89 | 10*
C=C1C(=O)O[C@@H]2[C@H]1[C@@H](OC(=O)/C(C)=C/C)C/C(C)=C\C(=O)/C=C(\C)[C@@H]2O | -1 | -96 | 48 | -141 | 9.7*
O=C(NCc1ccccc1)C(c1ccncc1)n1c(=O)c(-c2ccccc2)nc2ccccc21 (stereo not given) | 20 | x | 45* | -20 | 0
CN(CC(=O)Nc1ccncc1)S(=O)(=O)c1ccc(Br)cc1 | x | -7 | -5 | 28 | x
CC(=O)Nc1ccc(-c2csc(NC(=O)CCCc3cccs3)n2)cc1 | -8 | 9 | -1 | -69 | 2
CC(=O)c1ccc(NC(=O)Nc2ccc(Cl)cc2)cc1 | 17 | 125* | -6 | x | 0
CS(=O)(=O)N1[C@@H]2c3ccc(-c4ccc(F)cc4)c(=O)n3C[C@@H]2[C@@H](CO)[C@@H]1C(=O)O | x | x | -2 | -4[16.7 µM] | x
COc1ccc(NC(=O)C2(C)CCN2Cc2ccccc2OC(F)F)cc1OC (stereo not given) | -3 | x | -6 | 71* | 4
CC(=O)c1cccc(OCc2cc(C(=O)N(C)Cc3cnccn3)no2)c1 | 13 | 96* | -1 | -22 | 1
COC(=O)N1CCCCC1c1cc(C(=O)NCc2ccc(Cl)c(Cl)c2)no1 (stereo not given) | -1 | x | 73* | 3 | -5
CCOc1c(C)cnc2c1c(=O)n(Cc1cccc(Cl)c1)c(=O)n2C | -1 | -1 | -22 | 6 | 0
Clc1ccccc1-c1ncc2ccccn12 | 36* | 3 | 18 | 1 | -2
COc1ccc(C(=O)N/N=C/c2c(C)[nH]c(=O)[nH]c2=O)cc1 | 0 | -1 | 1 | -5 | -1
Cn1c2ccccc2c(=O)c2cc(C#Cc3ccc(N)cc3)ccc21 | -3 | 49 | 16 | -56 | 0
SMILES | Wnt bcat act | MITF act | GSIS activator | HIV Env fusion | CFTR F508del cor
Cc1ccc2nc(/C=C/c3cccc(F)c3)ccc2c1 | 71* | 56 | -6 | -118 | 1
O=C(Cc1ccccn1)NCC[C@@H]1CC[C@@H](NC(=O)Nc2ccc(F)cc2)[C@@H](CO)O1 | x | x | -1 | 13[16.7 µM] | 2
COCC1=C([C@H](O)c2ccccc2)[C@H](CO)n2c(=O)n(-c3ccccc3)c(=O)n2C1 | x | x | x | 0[16.7 µM] | -1
CC(=O)N(C)c1ccc(NC(=O)c2ccco2)cc1 | 35* | 35 | x | -45 | x
CCOc1ccc(Cl)cc1C1=CC(=O)C[C@H](c2ccc(OC)cc2)C1 | -15 | -15 | 15 | 10 | 9.1*
COc1ccc([C@H]2CC(=O)C=C(c3c(OC)cccc3OC)C2)cc1 | -10 | -18 | x | 34 | 11*
CCN(CC)c1ccc(/C=N\NC(N)=O)cc1 | 2 | -3 | 20 | -39 | 2
